Results published in the OligoGym collection.

molecular target: DPRX; assay: pooled miR-30 sensor sort-seq; sequence = guide strand; conditions: shRNA
Also: reference of the scale not given here.

Row | Sequence | sensor-assay potency score (higher = more potent)
1 | TCGATGACCCGTGTACACCAGG | -1.09
2 | TTTCCTGTGTGAATGCATCTGG | 0.364
3 | TCTTAGTGAACATGGTTCGTTT | -0.457
4 | TGCTTCTTAGTGAACATGGTTC | -0.891
5 | TTCTTAGTGAACATGGTTCGTT | 0.0305
6 | TAGTGTGTCTGCATTTCTCAGG | -0.247
7 | TTTTGCTCTGTGATTCTTGAAC | -0.966
8 | TATATATTAGGATCTCGGCAGC | -0.886
9 | TTGCTTCTTAGTGAACATGGTT | -0.403
10 | TTTTTGATGAATATGCTTGCAT | 0.217
11 | TTGGGGTACAGGATGAGCTGGA | 0.271

molecular target: DQX1; assay: as above; conditions: shRNA

Row | Sequence | sensor-assay potency score (higher = more potent)
12 | TAGGATTGTAAACACTTCGGAG | -0.968
13 | TTTAGTAGTAACACCAGGGAGC | -0.54
14 | TTGCTCGCAATCGTCTTGCCTC | -0.154
15 | TAGTATGACACCCAGATCTGAC | -0.721
16 | TATAAAGGCTTCATACACCTGG | 0.178
17 | AACACTAGCACATCTCCTGGAA | 0.212
18 | TGAGTGACCACAACCTTTCGGG | 0.181
19 | TTCTGATAGTATGACACCCAGA | -1.09
20 | TTTTAGTAGTAACACCAGGGAG | -0.895
21 | TTCAGCAGCTCATAGTAGCGGG | -0.681
22 | TTGAATCTCAGAAACAATGGAA | 0.304
23 | TTCTGGAGCAGGCTGGTCCAGG | -1.18
